# Results: the supplement of paper PMC4466140
# Molecular target: AgAbp1
# Test: SPOT peptide array binding signal intensity (averaged, normalized) (arbitrary units (background-subtracted, floor 0; scale differs between SH3 domains)); higher = stronger binding of the SH3 domain to the peptide
# Procedure, shortened: (§1)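 Peptides were synthetic 15-mers on cellulose membranes, with every cysteine replaced by serine. They were incubated overnight at 4°C with GST-SH3 domains from four yeast species at 10 μg/ml in TBS-based blocking buffer. Binding signal, the replicate-averaged normalized and background-subtracted spot intensity, is in arbitrary units that differ between domains.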
row,Binder,SPOT peptide array binding signal intensity
1,RTRRRPPPPPIPSTQ,334

# Molecular target: AgBbc1
# Test: as above
# Procedure, shortened: as §1
row,Binder,SPOT peptide array binding signal intensity
1,RTRRRPPPPPIPSTQ,531

# Molecular target: AgBem1-D1
# Test: as above
# Procedure, shortened: as §1
row,Binder,SPOT peptide array binding signal intensity
1,RTRRRPPPPPIPSTQ,308

# Molecular target: AgBzz1-D1
# Test: as above
# Procedure, shortened: as §1
row,Binder,SPOT peptide array binding signal intensity
1,RTRRRPPPPPIPSTQ,3430

# Molecular target: AgBzz1-D2
# Test: as above
# Procedure, shortened: as §1
row,Binder,SPOT peptide array binding signal intensity
1,RTRRRPPPPPIPSTQ,1460

# Molecular target: AgCyk3
# Test: as above
# Procedure, shortened: as §1
row,Binder,SPOT peptide array binding signal intensity
1,RTRRRPPPPPIPSTQ,2

# Molecular target: AgFus1
# Test: as above
# Procedure, shortened: as §1
row,Binder,SPOT peptide array binding signal intensity
1,RTRRRPPPPPIPSTQ,87

# Molecular target: AgHof1
# Test: as above
# Procedure, shortened: as §1
row,Binder,SPOT peptide array binding signal intensity
1,RTRRRPPPPPIPSTQ,256

# Molecular target: AgHse1
# Test: as above
# Procedure, shortened: as §1
row,Binder,SPOT peptide array binding signal intensity
1,RTRRRPPPPPIPSTQ,91

# Molecular target: AgLsb1
# Test: as above
# Procedure, shortened: as §1
row,Binder,SPOT peptide array binding signal intensity
1,RTRRRPPPPPIPSTQ,370

# Molecular target: AgLsb4
# Test: as above
# Procedure, shortened: as §1
row,Binder,SPOT peptide array binding signal intensity
1,RTRRRPPPPPIPSTQ,136

# Molecular target: AgMyo5
# Test: as above
# Procedure, shortened: as §1
row,Binder,SPOT peptide array binding signal intensity
1,RTRRRPPPPPIPSTQ,339

# Molecular target: AgNbp2
# Test: as above
# Procedure, shortened: as §1
row,Binder,SPOT peptide array binding signal intensity
1,RTRRRPPPPPIPSTQ,2690

# Molecular target: AgRvs167
# Test: as above
# Procedure, shortened: as §1
row,Binder,SPOT peptide array binding signal intensity
1,RTRRRPPPPPIPSTQ,99.3

# Molecular target: AgSho1
# Test: as above
# Procedure, shortened: as §1
row,Binder,SPOT peptide array binding signal intensity
1,RTRRRPPPPPIPSTQ,27

# Molecular target: AgSla1-D1-D2
# Test: as above
# Procedure, shortened: as §1
row,Binder,SPOT peptide array binding signal intensity
1,RTRRRPPPPPIPSTQ,23

# Molecular target: AgSla1-D3
# Test: as above
# Procedure, shortened: as §1
row,Binder,SPOT peptide array binding signal intensity
1,RTRRRPPPPPIPSTQ,735

# Molecular target: CaAbp1-D1
# Test: as above
# Procedure, shortened: as §1
row,Binder,SPOT peptide array binding signal intensity
1,RTRRRPPPPPIPSTQ,748

# Molecular target: CaAbp1-D2
# Test: as above
# Procedure, shortened: as §1
row,Binder,SPOT peptide array binding signal intensity
1,RTRRRPPPPPIPSTQ,1060

# Molecular target: CaBbc1
# Test: as above
# Procedure, shortened: as §1
row,Binder,SPOT peptide array binding signal intensity
1,RTRRRPPPPPIPSTQ,965

# Molecular target: CaBem1-D1
# Test: as above
# Procedure, shortened: as §1
row,Binder,SPOT peptide array binding signal intensity
1,RTRRRPPPPPIPSTQ,124

# Molecular target: CaBzz1-D1
# Test: as above
# Procedure, shortened: as §1
row,Binder,SPOT peptide array binding signal intensity
1,RTRRRPPPPPIPSTQ,7320

# Molecular target: CaBzz1-D2
# Test: as above
# Procedure, shortened: as §1
row,Binder,SPOT peptide array binding signal intensity
1,RTRRRPPPPPIPSTQ,4870

# Molecular target: CaCyk3
# Test: as above
# Procedure, shortened: as §1
row,Binder,SPOT peptide array binding signal intensity
1,RTRRRPPPPPIPSTQ,53.5

# Molecular target: CaFus1
# Test: as above
# Procedure, shortened: as §1
row,Binder,SPOT peptide array binding signal intensity
1,RTRRRPPPPPIPSTQ,452

# Molecular target: CaHof1
# Test: as above
# Procedure, shortened: as §1
row,Binder,SPOT peptide array binding signal intensity
1,RTRRRPPPPPIPSTQ,0.5

# Molecular target: CaHse1
# Test: as above
# Procedure, shortened: as §1
row,Binder,SPOT peptide array binding signal intensity
1,RTRRRPPPPPIPSTQ,21

# Molecular target: CaLsb1
# Test: as above
# Procedure, shortened: as §1
row,Binder,SPOT peptide array binding signal intensity
1,RTRRRPPPPPIPSTQ,1.25

# Molecular target: CaLsb4
# Test: as above
# Procedure, shortened: as §1
row,Binder,SPOT peptide array binding signal intensity
1,RTRRRPPPPPIPSTQ,1170

# Molecular target: CaMyo5
# Test: as above
# Procedure, shortened: as §1
row,Binder,SPOT peptide array binding signal intensity
1,RTRRRPPPPPIPSTQ,19.8

# Molecular target: CaNbp2
# Test: as above
# Procedure, shortened: as §1
row,Binder,SPOT peptide array binding signal intensity
1,RTRRRPPPPPIPSTQ,1440

# Molecular target: CaRvs167
# Test: as above
# Procedure, shortened: as §1
row,Binder,SPOT peptide array binding signal intensity
1,RTRRRPPPPPIPSTQ,111

# Molecular target: CaRvs167-3
# Test: as above
# Procedure, shortened: as §1
row,Binder,SPOT peptide array binding signal intensity
1,RTRRRPPPPPIPSTQ,22.5

# Molecular target: CaSho1
# Test: as above
# Procedure, shortened: as §1
row,Binder,SPOT peptide array binding signal intensity
1,RTRRRPPPPPIPSTQ,98

# Molecular target: CaSla1-D1-D2
# Test: as above
# Procedure, shortened: as §1
row,Binder,SPOT peptide array binding signal intensity
1,RTRRRPPPPPIPSTQ,2100

# Molecular target: CaSla1-D3
# Test: as above
# Procedure, shortened: as §1
row,Binder,SPOT peptide array binding signal intensity
1,RTRRRPPPPPIPSTQ,391

# Molecular target: ScAbp1
# Test: as above
# Procedure, shortened: as §1
row,Binder,SPOT peptide array binding signal intensity
1,RTRRRPPPPPIPSTQ,114

# Molecular target: ScBbc1
# Test: as above
# Procedure, shortened: as §1
row,Binder,SPOT peptide array binding signal intensity
1,RTRRRPPPPPIPSTQ,511

# Molecular target: ScBem1-D1
# Test: as above
# Procedure, shortened: as §1
row,Binder,SPOT peptide array binding signal intensity
1,RTRRRPPPPPIPSTQ,13.5

# Molecular target: ScBzz1-D1
# Test: as above
# Procedure, shortened: as §1
row,Binder,SPOT peptide array binding signal intensity
1,RTRRRPPPPPIPSTQ,1990

# Molecular target: ScBzz1-D2
# Test: as above
# Procedure, shortened: as §1
row,Binder,SPOT peptide array binding signal intensity
1,RTRRRPPPPPIPSTQ,258

# Molecular target: ScCyk3
# Test: as above
# Procedure, shortened: as §1
row,Binder,SPOT peptide array binding signal intensity
1,RTRRRPPPPPIPSTQ,19

# Molecular target: ScFus1
# Test: as above
# Procedure, shortened: as §1
row,Binder,SPOT peptide array binding signal intensity
1,RTRRRPPPPPIPSTQ,40.5

# Molecular target: ScHof1
# Test: as above
# Procedure, shortened: as §1
row,Binder,SPOT peptide array binding signal intensity
1,RTRRRPPPPPIPSTQ,2

# Molecular target: ScHse1
# Test: as above
# Procedure, shortened: as §1
row,Binder,SPOT peptide array binding signal intensity
1,RTRRRPPPPPIPSTQ,473

# Molecular target: ScLsb1
# Test: as above
# Procedure, shortened: as §1
row,Binder,SPOT peptide array binding signal intensity
1,RTRRRPPPPPIPSTQ,492

# Molecular target: ScLsb2
# Test: as above
# Procedure, shortened: as §1
row,Binder,SPOT peptide array binding signal intensity
1,RTRRRPPPPPIPSTQ,559

# Molecular target: ScLsb3
# Test: as above
# Procedure, shortened: as §1
row,Binder,SPOT peptide array binding signal intensity
1,RTRRRPPPPPIPSTQ,2080

# Molecular target: ScLsb4
# Test: as above
# Procedure, shortened: as §1
row,Binder,SPOT peptide array binding signal intensity
1,RTRRRPPPPPIPSTQ,258

# Molecular target: ScMyo3
# Test: as above
# Procedure, shortened: as §1
row,Binder,SPOT peptide array binding signal intensity
1,RTRRRPPPPPIPSTQ,940

# Molecular target: ScMyo5
# Test: as above
# Procedure, shortened: as §1
row,Binder,SPOT peptide array binding signal intensity
1,RTRRRPPPPPIPSTQ,1490

# Molecular target: ScNbp2
# Test: as above
# Procedure, shortened: as §1
row,Binder,SPOT peptide array binding signal intensity
1,RTRRRPPPPPIPSTQ,3190

# Molecular target: ScPex13
# Test: as above
# Procedure, shortened: as §1
row,Binder,SPOT peptide array binding signal intensity
1,RTRRRPPPPPIPSTQ,318

# Molecular target: ScRvs167
# Test: as above
# Procedure, shortened: as §1
row,Binder,SPOT peptide array binding signal intensity
1,RTRRRPPPPPIPSTQ,1430

# Molecular target: ScSho1
# Test: as above
# Procedure, shortened: as §1
row,Binder,SPOT peptide array binding signal intensity
1,RTRRRPPPPPIPSTQ,894

# Molecular target: ScSla1-D1-D2
# Test: as above
# Procedure, shortened: as §1
row,Binder,SPOT peptide array binding signal intensity
1,RTRRRPPPPPIPSTQ,3110

# Molecular target: ScSla1-D3
# Test: as above
# Procedure, shortened: as §1
row,Binder,SPOT peptide array binding signal intensity
1,RTRRRPPPPPIPSTQ,883

# Molecular target: SpAbp1-D1
# Test: as above
# Procedure, shortened: as §1
row,Binder,SPOT peptide array binding signal intensity
1,RTRRRPPPPPIPSTQ,505

# Molecular target: SpBbc1
# Test: as above
# Procedure, shortened: as §1
row,Binder,SPOT peptide array binding signal intensity
1,RTRRRPPPPPIPSTQ,85.8

# Molecular target: SpBzz1-D1
# Test: as above
# Procedure, shortened: as §1
row,Binder,SPOT peptide array binding signal intensity
1,RTRRRPPPPPIPSTQ,4250

# Molecular target: SpBzz1-D2
# Test: as above
# Procedure, shortened: as §1
row,Binder,SPOT peptide array binding signal intensity
1,RTRRRPPPPPIPSTQ,1520

# Molecular target: SpCyk3
# Test: as above
# Procedure, shortened: as §1
row,Binder,SPOT peptide array binding signal intensity
1,RTRRRPPPPPIPSTQ,1

# Molecular target: SpHof1
# Test: as above
# Procedure, shortened: as §1
row,Binder,SPOT peptide array binding signal intensity
1,RTRRRPPPPPIPSTQ,361

# Molecular target: SpHof1-2
# Test: as above
# Procedure, shortened: as §1
row,Binder,SPOT peptide array binding signal intensity
1,RTRRRPPPPPIPSTQ,53.5

# Molecular target: SpHof1-3
# Test: as above
# Procedure, shortened: as §1
row,Binder,SPOT peptide array binding signal intensity
1,RTRRRPPPPPIPSTQ,340

# Molecular target: SpHse1
# Test: as above
# Procedure, shortened: as §1
row,Binder,SPOT peptide array binding signal intensity
1,RTRRRPPPPPIPSTQ,72.2

# Molecular target: SpLsb1
# Test: as above
# Procedure, shortened: as §1
row,Binder,SPOT peptide array binding signal intensity
1,RTRRRPPPPPIPSTQ,370

# Molecular target: SpLsb4
# Test: as above
# Procedure, shortened: as §1
row,Binder,SPOT peptide array binding signal intensity
1,RTRRRPPPPPIPSTQ,1730

# Molecular target: SpMyo1
# Test: as above
# Procedure, shortened: as §1
row,Binder,SPOT peptide array binding signal intensity
1,RTRRRPPPPPIPSTQ,800

# Molecular target: SpNbp2
# Test: as above
# Procedure, shortened: as §1
row,Binder,SPOT peptide array binding signal intensity
1,RTRRRPPPPPIPSTQ,29.5

# Molecular target: SpPex13
# Test: as above
# Procedure, shortened: as §1
row,Binder,SPOT peptide array binding signal intensity
1,RTRRRPPPPPIPSTQ,26.5

# Molecular target: SpRvs167
# Test: as above
# Procedure, shortened: as §1
row,Binder,SPOT peptide array binding signal intensity
1,RTRRRPPPPPIPSTQ,1250

# Molecular target: SpSla1-D1-D2
# Test: as above
# Procedure, shortened: as §1
row,Binder,SPOT peptide array binding signal intensity
1,RTRRRPPPPPIPSTQ,907

# Molecular target: SpSla1-D3
# Test: as above
# Procedure, shortened: as §1
row,Binder,SPOT peptide array binding signal intensity
1,RTRRRPPPPPIPSTQ,2.5
